# Only some compounds are listed: those with a hit (about 19% of all), similar ones and a draw of the others.
# uPA generation: qHTS for Inhibitors of Cell Surface uPA Generation; cell surface uPA generation assay, qHTS; Potency, µM (series often up to 38.3 µM), inactives show at the highest dose activity change, negative = inhibition, hits mostly inhibitors; actives 0.31% (n = 330,000); AID 540303, 2011; active = well fitted inhibition curve with a large enough effect; inconclusive = small, poorly fitted or top-dose-only effect; inactive = no such curve, though single readings can be large or run the other way; tested in mouse RAW 264.7 cells; note: potency is the fitted concentration of half-maximal effect; nearly all actives have a fitted effect of over 55% in size
# IL-1B inflam inh: qHTS for Inhibitors of Inflammasome Signaling: IL-1-beta AlphaLISA Primary Screen; THP-1 LPS/ATP IL-1B secretion, AlphaLISA, 16 h; hits give low values; activity change, % at 57.5 µM; actives 4.7% (n = 360,000); in the data active = activity change below about -50%; inconclusive = mostly about -30% to -49%
#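 THP-1 cells pretreated 1 hr with compounds (up to 57.5 uM final), then stimulated with LPS (250 ng/mL final) plus ATP (1.25 mM final); secreted IL-1B measured by AlphaLISA after 16 hr, decreased signal indicating inhibition.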
# HT1080 IDH1KD tx: qHTS for induction of synthetic lethality in tumor cells producing 2HG: qHTS for the HT-1080-IDH1KD cell line; actives 2% (n = 360,000); HT-1080 IDH1 knockdown viability, ATP luminescence, 48 h; Potency, µM (doses to about 46.1 µM), for the others: top-dose activity, negative = toxicity, actives largely listed as cytotoxic;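 note: potency is the fitted concentration of half-maximal effect; 0% = DMSO wells and -100% = cell-free medium wells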
#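 In this qHTS, HT-1080 cells depleted of IDH1 are exposed for 48 h at 37 °C to compound titrations. Toxicity is scored from CellTiter-Glo luminescence, with DMSO as full viability and medium alone as none.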
# DT40 TDP1 CPT: qHTS for Inhibitors of human tyrosyl-DNA phosphodiesterase 1 (TDP1): qHTS in cells in presence of CPT. chicken DT40 Tdp1-/-;hTDP1 cells + 20 nM CPT, ATP luminescence, 48 h. Potency, µM (highest dose often 46.2 µM), inactives show at the highest dose activity change, negative = growth inhibition, hits mostly inhibitors. actives 12% (n = 420,000); note: potency is the fitted concentration of half-maximal effect; nearly all actives have a fitted effect of over 55% in size
#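 Chicken DT40 Tdp1-/- cells stably complemented with human TDP1 were seeded at 400 cells/well in medium containing 20 nM camptothecin, exposed to pin-transferred compounds, and grown at 37 °C for at least 48 hr. Viability was read as ATP luminescence.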
# TDP1 cell noCPT: qHTS for Inhibitors of human tyrosyl-DNA phosphodiesterase 1 (TDP1): qHTS in cells in absence of CPT. DT40 Tdp1-/- hTDP1 cells, no CPT, ATP luminescence, 48 h. Potency, µM (titrated, usually from 46.2 µM), inactives show at the top dose activity change, negative = growth inhibition, hits mostly inhibitors. actives 15% (n = 420,000); note: potency is the fitted concentration of half-maximal effect; nearly all actives have a fitted effect of over 55% in size
#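 A cellular qHTS used chicken DT40 cells lacking endogenous Tdp1 but carrying stably transfected human TDP1. Compounds were applied without camptothecin, and cell growth kinetics were judged by ATP-dependent luminescence after ≥48 hr.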
# HT1080NT lethal: qHTS for induction of synthetic lethality in tumor cells producing 2HG: qHTS for the HT-1080-NT fibrosarcoma cell line; actives 1.6% (n = 360,000); HT-1080-NT fibrosarcoma viability, CellTiter-Glo ATP luminescence, 48 h; Potency, µM (series often up to 46.1 µM), for the others: top-dose activity, negative = less viability, hits mostly cytotoxic;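 note: NT is the 2HG producing partner of a matched IDH1 knockdown line; potency is the fitted concentration of half-maximal effect; 0% = DMSO-treated cells and -100% = media-only wells without cells; nearly all actives have a fitted effect of over 55% in size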
#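 Read-out is CellTiter-Glo luminescence after 10 minutes at room temperature, following 48 hours' compound treatment of HT-1080-NT cells (750 cells/well, RPMI, 5% FBS, 37 degrees C).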
# The depositor's hits bear a star; i = inactive; ? = inconclusive; . = no result shown. Unless noted, calls come from the whole dose curve; as a rule, active = well fitted curve in the direction sought with a large enough effect; inconclusive = small, poorly fitted or top-dose-only effect, or another doubt; inactive = no such curve, though single readings can be large; an effect the other way counts as inactive or inconclusive. Unless noted, % is set by controls: 0 for no effect and ±100 for the full control effect.
SMILES,uPA generation,IL-1B inflam inh,HT1080 IDH1KD tx,DT40 TDP1 CPT,TDP1 cell noCPT,HT1080NT lethal
COc1ccc(S(=O)(=O)N2c3ccccc3OCC2CC(=O)O)cc1 (stereo not drawn),-2.2%,17.0,?,?,29.1µM*,?
CCc1cccc(CC)c1NC(=S)/C(=C(\[O-])c1ccc(Cl)s1)[n+]1ccccc1,-22.5%,-28.6,-18.6%,2.31µM*,1.84µM*,-17.8%
COC(=O)[C@@]1(Cc2ccc(F)cc2)[C@H]2c3cc(C(=O)N(C)C)n(CCF)c3C[C@H]2CN1C(=O)c1ccccc1,.,-26.9,?,?,?,-29.6%
Cc1ccc(C)c(Cn2c(=O)n(CCc3ccccc3)c(=O)c3c(C)c(C)sc32)c1,.,.,.,-9.9%,8.8%,.
COc1cc2ccc3c(CCN(C)C)cc(OC)c(OC)c3c2cc1OC,-7.4%,?,-5.1%,-12.0%,?,-15.8%
COc1cc(C(=O)OCC(C)=O)ccc1OCc1c(C)noc1C,-17.1%,56.4,18.4µM*,?,?,?
O=C1C(=O)N(Cc2cccs2)c2ccccc21,-8.6%,-7.7,?,4.61µM*,5.17µM*,1.5%
COC(=O)Cc1nnc(SCC(=O)Nc2ccccc2)c2ccccc12,?,-62.7*,-5.1%,18.4µM*,23.1µM*,5.4%
COC(=O)Cn1cnc2c(nnn2-c2ccc(F)cc2)c1=O,-6.4%,-3.9,7.7%,2.5%,8.7%,20.2%
O=[N+]([O-])c1ccccc1/C=C/C=N/Nc1nc(N2CCCCC2)nc(N2CCCCC2)n1,3.2%,10.0,-0.4%,-28.6%,?,1.0%
O=C(O)/C=C/c1ccc2noc(-c3ccccc3)c2c1,22.3%,-23.4,-2.4%,14.6µM*,?,3.1%
Cc1ccc(-c2cc(C(=O)Nc3sc4c(c3C(=O)NCc3ccco3)CCC4)[nH]n2)c(O)c1,7.7%,1.4,11.9%,-12.7%,?,17.2%
COCCc1ncc(CN2CCCC(C(=O)Nc3cccc(-c4cccc(C)c4)c3)C2)cn1 (stereo not drawn),-11.4%,?,?,?,23.1µM*,?
CCN(CC)S(=O)(=O)c1ccc(N2CCOCC2)c(NC(=O)c2ccccc2)c1,-3.6%,-1.8,0.7%,?,?,11.6%
COc1ccc(C(CNC(=O)C(C)(C)Oc2ccc(Cl)cc2)N2CCOCC2)cc1 (stereo not drawn),5.2%,-21.2,2.0%,?,-29.2%,8.6%
COc1ccc(-n2ncc3c(NC(C)(C)CO)ncnc32)cc1,.,.,.,-19.8%,-27.4%,.
COCCCN(C(=O)c1ccccc1)c1nc(-c2ccc(OC)cc2)cs1,-2.4%,-29.8,-9.2%,18.4µM*,16.4µM*,-2.4%
CCOC(=O)CC1OC(=O)c2cc3c(cc21)C(=O)OC3CC(=O)OCC (stereo not drawn),-1.5%,12.1,16.3%,14.9%,-23.0%,22.7%
Cc1cccc(NC(=O)COC(=O)c2ccc3c(c2)OCO3)c1C,2.6%,-11.5,6.4%,8.2%,11.8%,11.3%
COc1ccc(NC(=O)c2ccco2)cc1NC(=O)COc1ccccc1Cl,.,.,.,6.51µM*,?,.
Cc1ccccc1-c1ccc2ncnc(-n3ccnc3)c2c1,.,.,.,20.6µM*,20.6µM*,.

# From PubChem BioAssay
